Data from the supplement of paper PMC3334620.
The full ranking holds about 33,000 sequences; the median of “E-score (-0.5 to 0.5)” is about -0.016, and the highest 2% start at about 0.32. Only a selection was taken, and the highest values are over-represented in it overall.

biological target: T1, Stp1 (UniProt B3LFK1); assay: PBM E-score (8-mer binding enrichment) (E-score (-0.5 to 0.5)); higher = stronger / more preferred TF binding; details: protein concentration: 200 nM; construct: GST-full length
T1 sequence: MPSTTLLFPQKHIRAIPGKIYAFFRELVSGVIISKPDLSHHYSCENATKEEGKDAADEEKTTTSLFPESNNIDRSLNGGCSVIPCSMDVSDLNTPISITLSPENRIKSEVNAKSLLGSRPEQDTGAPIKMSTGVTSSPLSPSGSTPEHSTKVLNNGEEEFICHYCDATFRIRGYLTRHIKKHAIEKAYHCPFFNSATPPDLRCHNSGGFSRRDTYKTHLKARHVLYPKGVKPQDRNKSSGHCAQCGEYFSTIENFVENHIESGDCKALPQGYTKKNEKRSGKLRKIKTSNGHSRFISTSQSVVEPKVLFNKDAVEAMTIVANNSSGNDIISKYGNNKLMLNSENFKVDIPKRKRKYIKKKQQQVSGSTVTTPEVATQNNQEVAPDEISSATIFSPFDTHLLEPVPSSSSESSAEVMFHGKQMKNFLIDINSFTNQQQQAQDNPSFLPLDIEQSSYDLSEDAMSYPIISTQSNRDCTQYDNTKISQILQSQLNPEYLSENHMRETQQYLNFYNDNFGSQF
Procedure: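 Universal 'all 10-mer' protein binding microarrays (Agilent AMADID 015681) probed with GST-tagged S. cerevisiae TFs (full-length or DBD) made by in vitro transcription/translation (PURExpress), about 100-200 nM. Bound TF was detected with fluorescent anti-GST. Each ungapped 8-mer (which stands for itself and its reverse complement) is scored by the PBM enrichment score (E-score), a modified Wilcoxon-Mann-Whitney statistic from -0.5 to +0.5, computed with the Universal PBM Analysis Suite. Scale: above 0.35 generally sequence-specific binding.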

Row | Sequence | PBM E-score
1 | TACGGCGA | 0.473
2 | ACAAGTGC | -0.127
3 | AACGAGAA | 0.00842
4 | CCGGCAAG | -0.0231
5 | ACACACGG | 0.356
6 | GTCGCGGA | -0.0678
7 | CGCAAAGC | 0.126
8 | ACACCTTA | 0.0262
9 | ACGGCACA | 0.479
10 | CAGGCACC | -0.107
11 | CACTCTCG | -0.0668
12 | ACGCGCTC | 0.105
13 | AAGCAGGA | -0.113
14 | ACCGGCTG | -0.0577
15 | AGACGGAT | 0.14
16 | CCGCGCAG | 0.221
17 | AAAGGCGA | 0.0862
18 | CAACCTTG | 0.0792
19 | AAAACGGC | 0.403
20 | GGGCATCA | 0.104
21 | AAAGAAAT | 0.128
22 | GAGAGCCC | -0.302

Row | Sequence | PBM E-score
23 | GCCGTACA | 0.459
24 | CTGACCAG | -0.136
25 | ACGGCCAC | 0.3
26 | ACGGCATC | 0.48
27 | TAGCAGGA | -0.226
28 | CAGTCTGA | -0.0528
29 | AGGCATTA | 0.228
30 | GTGAAGTA | -0.0855
31 | AAGCCCCT | -0.287
32 | ACAACGAT | 0.00545
33 | GGGCGGCA | 0.356
34 | AAGCTACT | -0.0664
35 | AGGCATAG | 0.15
36 | AGCGCTGA | -0.0259
37 | GGAAGGAA | -0.0797
38 | ACCCATAC | -0.0919
39 | AGCCGTTG | 0.26
40 | CCAACTGA | -0.167
41 | CCCGTCTA | -0.0264
42 | AACTGCCG | 0.329
43 | CAATAACC | 0.0421
44 | AGGGAGCA | -0.403

Row | Sequence | PBM E-score
45 | AGACGGAA | 0.106
46 | ACGGCCGG | 0.0865
47 | GGGCATTA | 0.139
48 | ACGCCGCG | 0.473
49 | AACGCCTT | 0.328
50 | GGCCGTAA | 0.192
51 | ACACGGAG | 0.295
52 | CTGCGCCC | -0.113
53 | ATGCCGGC | 0.0928
54 | CGCGCCTC | 0.377
55 | AAACGCCG | 0.428
56 | AGGGCACT | 0.239
57 | CTTCTAAA | 0.168
58 | AGGCATCA | 0.215
59 | ACGAGGCC | 0.016
60 | CGGCTTAG | 0.0549
61 | CAACCAGA | 0.0587
62 | CCGGCACC | 0.254
63 | CACGGCTA | 0.415
64 | ACACGCCC | -0.181
65 | GCTGGTCC | -0.253
66 | CCGTACAA | 0.35

Row | Sequence | PBM E-score
67 | AAGACGAA | 0.0123
68 | AGCTTACA | 0.0627
69 | ACAGTCGA | -0.262
70 | AAAATGCC | 0.352
71 | ATGGCACA | 0.229
72 | AGGGCATG | 0.0868
73 | AGGCTCCA | -0.0273
74 | AGCGCCAC | 0.13
75 | AACGGGCG | 0.154
76 | AAAGCGGA | 0.0227
77 | CCCGCTTA | 0.0273
78 | CAGCACTA | -0.0254
79 | CCACGGCC | 0.185
80 | CTTATAAA | 0.115
81 | AACGCGGC | 0.443
82 | ACTAACAT | 0.0936
83 | ATTGTGCC | 0.322
84 | AGGGACAT | 0.0229
85 | CGTAATAC | 0.186
86 | CTCGTGCC | 0.294
87 | TAGCGGCA | 0.291
88 | ACTTCTGC | 0.0768
